# Screens: PubChem BioAssay, The Scripps Research Institute Molecular Screening Center
# PP1 inh = blocks human PP1-alpha phosphatase, a PP5 counter-screen. P62136. purified PP1alpha, OMFP fluorescence. inhibition, % at 6.7 µM. hit rate 0.9% among 320,000. AID 2235;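 active = inhibition above the mean inhibition of all tested compounds plus 3 SD, computed separately for each screening campaign, cut at about 15% in these data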
# Target sequence (P62136 whole entry, looked up): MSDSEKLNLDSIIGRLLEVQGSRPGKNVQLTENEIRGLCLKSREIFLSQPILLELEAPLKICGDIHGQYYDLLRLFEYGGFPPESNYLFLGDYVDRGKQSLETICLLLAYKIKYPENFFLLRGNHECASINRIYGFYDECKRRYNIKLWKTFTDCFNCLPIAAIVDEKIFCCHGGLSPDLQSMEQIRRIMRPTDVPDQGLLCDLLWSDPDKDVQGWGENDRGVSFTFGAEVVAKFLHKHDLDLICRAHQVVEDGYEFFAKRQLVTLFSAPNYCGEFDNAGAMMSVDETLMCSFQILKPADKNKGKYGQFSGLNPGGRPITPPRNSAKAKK
# bovine MsrA act = bovine methionine sulfoxide reductase A activation; purified bovine MsrA, absorbance read-out; activation, % at 10.6 µM; hit rate 0.3% among 360,000; AID 602163; in the data active = activation above about 7.5%;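 note: 0% = vehicle and 100% = reference activator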
# PP5 primary = inhibitors of human protein phosphatase 5 (PP5). purified PP5c, OMFP substrate fluorescence. inhibition, % at 6.7 µM. hit rate 0.18% among 320,000. AID 1987;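 active = inhibition above the campaign's mean inhibition across all tested compounds plus 3 SD, cut at about 9.5% in these data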;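 note: 0% = DMSO only and 100% = 100 µM cantharidin control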
# MsrA inhibitor = inhibitors of bovine MsrA; purified bovine MsrA, absorbance read-out; inhibition, % at 15.5 µM; hit rate 0.75% among 360,000; in the data active = inhibition above about 4.5%;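 note: 0% = vehicle wells with enzyme and 100% = reference inhibitor wells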
# EBNA-1 inh = blocks EBNA-1 binding to DNA; EBNA-1 DNA binding, fluorescence polarization; inhibition, % at 14.8 µM; hit rate 0.34% among 300,000; in the data active = inhibition above about 28%
# ZTA counter = blocks Epstein-Barr virus ZTA, an EBNA-1 counter-screen | hit rate 0.15% among 320,000 | ZTA-DNA binding, fluorescence polarization | P03206 | inhibition, % at 11 µM; in the data active = inhibition above about 33%
# Target sequence (P03206 whole entry, looked up): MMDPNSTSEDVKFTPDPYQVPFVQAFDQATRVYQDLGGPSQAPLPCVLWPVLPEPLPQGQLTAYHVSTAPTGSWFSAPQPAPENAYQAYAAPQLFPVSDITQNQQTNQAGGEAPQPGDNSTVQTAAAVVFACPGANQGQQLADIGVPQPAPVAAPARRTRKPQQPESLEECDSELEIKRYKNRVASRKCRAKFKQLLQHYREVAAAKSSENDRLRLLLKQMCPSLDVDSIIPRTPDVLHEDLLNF
# Starred values were filed as active, the others as inactive; · = not tested or not shown; + = active, no number. Rows were chosen to be rich in hits. Some 2.3% of all compounds tested hit in one or more screens of this group.
SMILES,PP1 inh,bovine MsrA act,PP5 primary,MsrA inhibitor,EBNA-1 inh,ZTA counter
O=C(CSc1n[nH]c(=O)[nH]c1=O)NCC1CCCCC1,3,-9,3,1,-2,2
Nc1cccc2c(=O)c3ccccc3[nH]c12,16*,1,2,-1,-6,4
COC(=O)c1cccc(-n2sc3ccccc3c2=O)c1,-2,11*,1,1,·,4
C/C(CC(=O)Nc1ccc2c(c1)OCCO2)=N\NC(=O)C(=O)Nc1ccccc1C,-1,-9,2,1,0,-7
CCCCC1=CC2=C(c3ccco3)C(=O)C(C)(OC(=O)c3ccc(OC)cc3)C(=O)C2=CN1Cc1ccco1 (stereo unspecified),16*,-2,2,·,2,7
COC(=O)C1=C(C)N(C)C(=NCc2cc(OC)c(OC)c(OC)c2)NC1c1ccc(C(F)(F)F)cc1 (stereo unspecified),·,·,·,0,·,·
O=C(N/N=C/c1ccc2c(c1)OCO2)c1ccc(NC(=O)c2ccccc2Cl)cc1,1,-13,1,5.2*,8,-4
Cc1ccc(C)c(OCC(=O)Nc2nonc2NC(=O)COc2cc(C)ccc2C)c1,17*,0,5,2,-1,16
O=C(O)C/C(=C\c1cc(Br)cs1)c1nc2ccccc2o1,-1,-5,-1,4.6*,18,-2
CCN(CC)c1ccc(NC(=O)c2ccc3c(c2)c(C)c(C)n3C)cc1,17*,0,3,1,-4,13
CC(C)(C)OC(=O)NCCCCCNC(=O)c1[nH]cnc1C(=O)N[C@@H](Cc1ccccc1)C(=O)OC(C)(C)C,·,3,·,·,·,·
Cc1ccc(C(=O)C2=C(O)C(=O)N(Cc3cccnc3)C2c2ccc(Br)cc2)o1 (stereo unspecified),19*,-2,3,4,2,-5
CC(=O)Nc1nc(C)c(-c2csc(Nc3cccc([N+](=O)[O-])c3)n2)s1,11,-12,4,1,-17,-8
O=C(O)c1ccccc1-c1ccccc1C(=O)Nc1ccc2c(c1)[nH]c(=O)c1ccccc12,15*,-2,2,2,-5,3
CCOc1ccc(C(=O)N(Cc2ccccc2)c2cccc(C)c2)cc1OC,4,-1,2,0,11,23
O=C(C[n+]1cc(-c2ccc(Cl)cc2)n2c1CCC2)Nc1nc(-c2ccccc2)cs1,16*,-3,2,0,-1,1
CSc1nc2nccc(/C=C\c3ccccc3)n2n1,-4,-3,3,4.9*,-13,-14
CC(C)NC(=O)C(C)Oc1ccc(S(=O)(=O)NCc2ccc3c(c2)OCO3)cc1 (stereo unspecified),-2,0,-1,0,4,1
c1ccc(Nc2nc(NCc3ccco3)c3ccccc3n2)cc1,16*,0,1,1,-7,4
O=C(O)CC(C(=O)O)N1C(=O)/C(=C/C=C/c2ccco2)SC1=S (stereo unspecified),11,-7,2,0,36*,92*
COc1ccc(Cn2c(/C=C/c3ccccc3)nc3ccccc32)cc1,3,-4,4,2,2,-8
COc1cc(O)c(CCC(=O)c2ccc(OC)c(OC)c2)c(OC)c1,-1,0,2,0,-25,-4
COc1cccc(OC)c1C(=O)Nn1c(C2CCC2)nc2ccccc2c1=O,2,9.4*,-1,-1,4,10
COc1ccc(/C=C/C(=O)NC(=S)NNC(=O)Cc2cccs2)cc1,20*,-3,0,2,3,9
NC(=O)C1CCN(C(=O)c2ccc3c(=O)n(Cc4ccco4)c(SCc4ccc([N+](=O)[O-])cc4)nc3c2)CC1,-3,-14,3,-1,2,12
SMILES,PP1 inh,bovine MsrA act,PP5 primary,MsrA inhibitor,EBNA-1 inh,ZTA counter
COc1ccccc1-c1nnc(NC(=O)c2ccc(S(=O)(=O)N3CCOCC3)cc2)o1,3,-3,5,1,-5,-1
CCc1nc(NC(=O)c2sc(C)nc2C)sc1C(=O)OC,-1,-3,1,4.6*,-13,-8
Cc1cc(C)c(Nc2cc(S(=O)(=O)O)c(N)c3c2C(=O)c2ccccc2C3=O)c(C)c1,25*,-14,8,0,51*,52*
COc1ccc(CCNc2nc(-c3ccncc3)cs2)cc1OC,-1,0,-1,1,-4,1
COc1cc(CN2CCNC(=O)C2CC(=O)N2CCc3ccccc3C2)cc(OC)c1 (stereo unspecified),7,-4,4,-1,3,-30
Cc1nnc(N/N=C/c2ccc(-c3ccc(Br)cc3)o2)n1N,2,2,-3,2,-1,-6
Cc1ccc(C(=O)NN2CC(O)=C(c3nc(-c4cccc([N+](=O)[O-])c4)cs3)C2=N)cc1,17*,-5,3,0,11,14
COc1ccc(NS(=O)(=O)c2cc(NC(=O)/C=C/c3cccs3)ccc2N2CCOCC2)cc1,4,0,4,3,73*,-18
O=c1cc(-c2ccccc2Cl)oc2c(NS(=O)(=O)c3cc(Cl)cc(Cl)c3O)ccc(O)c12,27*,-2,1,·,24,16
O=C(CC(C(=O)O)c1ccc(Cl)cc1)c1ccc(Cl)c(Cl)c1 (stereo unspecified),10,2,0,1,1,-8
Nc1ccc(O)c2c1C(=O)c1ccccc1C2=O,2,-2,4,0,13,37*
O=C(CSc1ncccn1)Nc1ccc2c(c1)CCC2,-2,7,7,-1,-1,1
CCOc1ccc(/C=N/NC(=O)c2cc3c(OC)cccc3[nH]2)cc1,16*,-4,-1,0,6,1
COc1cc([N+](=O)[O-])cc(/C=N/NC(=O)c2ccc(C)nc2)c1O,24*,-1,5,2,2,5
CC(C)n1c(CN(C)Cc2ccccc2)nc2c1c(=O)n(C)c(=O)n2C,0,·,1,0,-7,-3
Cn1cc(C(=O)NC2CCCCC2)c(=O)c2cc(S(=O)(=O)N3CCOCC3)ccc21,-3,-1,0,0,11,6
CCc1nc2c(OCc3ccc(Cl)cc3)cccn2c1N(C)C(=O)c1ccco1,·,-6,·,2,·,·
